An excerpt weighted towards active compounds, which were near 1.4% of everything screened.
Mtb MenB inh – M. tuberculosis MenB inhibitors, primary screen, biochemical, absorbance; MenB enzyme assay, absorbance read-out; inhibition, % (concentration not given with the values); 0.43% of 100,000 active; in the data active = inhibition above about 21%, passing the limit was not always enough
Mtb MbtI inh – MbtI salicylate synthase inhibitors, primary screen, biochemical, fluorescence intensity; AID 493033, 2011; inhibition, % (no concentration beside the values); purified MbtI enzyme, fluorescence intensity read-out; 0.89% of 100,000 active; P9WFX0; in the data active = inhibition mostly above about 56%, no sharp cut-off; inactive = mostly below about 77%
Polio RdRp inh – poliovirus RdRp elongation inhibitors, primary screen, biochemical, fluorescence polarization, total intensity; % elongation, % (compound at 16.7 µg/mL); 0.66% of 150,000 active; poliovirus polymerase elongation; active compounds read low; Genome polyprotein (Poliovirus type 1 (strain Mahoney)), P03300; in the data active = % elongation below about 90%
Target sequence (P03300 1749-2209 limits assumed): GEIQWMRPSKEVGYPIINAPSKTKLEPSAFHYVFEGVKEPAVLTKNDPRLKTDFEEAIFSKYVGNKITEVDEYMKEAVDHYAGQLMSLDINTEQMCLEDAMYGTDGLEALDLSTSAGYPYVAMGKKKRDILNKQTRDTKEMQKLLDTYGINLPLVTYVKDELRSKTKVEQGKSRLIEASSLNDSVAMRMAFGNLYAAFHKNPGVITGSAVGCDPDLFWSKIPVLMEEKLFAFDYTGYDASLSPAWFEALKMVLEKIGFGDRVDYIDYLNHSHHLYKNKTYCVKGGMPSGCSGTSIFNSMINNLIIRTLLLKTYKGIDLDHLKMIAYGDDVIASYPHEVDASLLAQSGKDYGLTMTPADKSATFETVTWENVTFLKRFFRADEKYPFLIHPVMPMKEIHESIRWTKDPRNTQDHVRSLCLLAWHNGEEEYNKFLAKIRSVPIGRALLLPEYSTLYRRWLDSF
The depositor's hits bear a star; / = not tested or not shown; ! = not active in a repeat.

SMILES | Mtb MenB inh | Mtb MbtI inh | Polio RdRp inh
Cc1cc(C(=S)NC(=O)c2ccccc2)c(C)n1C | -18 | 65* | 102
CC(C)NC(=O)c1ccc(-c2ccc(F)cc2)o1 | 30* | 90 | 101
Nc1ccc(N2CCOCC2)c(N)c1 | -43 | 35 | 56*
Cc1ccc(CC(C#N)Sc2nnc(C)n2Cc2ccccc2)cc1 (stereo not given) | -6 | -2 | 107
Cc1ccc(NC(=O)c2ncoc2-c2ccco2)cc1Cl | / | / | 110
COc1ccc(C(=O)CN2C(=O)COc3ccccc32)cc1 | -13 | / | 108
CC(=O)Nc1sc2c(c1-c1nsc(=O)o1)CCCC2 | -30 | / | 82*
CCOC(=O)CCc1c(C)nc2ncnn2c1C | / | -1 | /
N#CCS(=O)(=O)c1ccc2c(c1)OCCO2 | -3 | 0 | 106
COc1ccc(C)c2sc(NNC(=O)C3=COCCO3)nc12 | -59 | 26 | 100
COc1ccc(S(=O)(=O)c2cnc3cc4c(cc3c2N2CCC(C(N)=O)CC2)OCCO4)cc1 | 3 | 0 | 102
Cc1ccc(-c2cc(C(F)(F)F)c3c(N)c(C(=O)c4ccc5c(c4)OCO5)sc3n2)o1 | -9 | / | 45
O=C(Nc1ccc(F)cc1)C(Sc1nnc(C2CC2)o1)c1ccccc1 (stereo not given) | -4 | 55* | 96
CCOc1ccccc1C1CC(=O)Nc2c1ccc1ccccc21 (stereo not given) | / | -8 | /
O=C(Nc1ccc2c(c1)OCCO2)c1cccc2c1C(=O)N(Cc1cccnc1)C2 | 4 | 3 | 103
COc1ccccc1N1CC(C(=O)OCn2nnc3ccccc3c2=O)CC1=O (stereo not given) | -15 | 30 | 101
COc1ccc(OC)c(S(=O)(=O)Nc2cccc(-c3ccc(N4CCCCC4)nn3)c2)c1 | / | / | 85*
O=C(O)/C=C/S(=O)(=O)c1ccccc1 | -18 | 0 | 104
CC1Cc2ccccc2N1C(=O)/C=C/c1cccs1 (stereo not given) | -16 | 18 | 105
C=CCc1cccc(CNc2cnc3ccccc3c2)c1O | / | -221 | /
COc1cc2c3c(c1OC)-c1ccccc1CC3N(C)CC2 (stereo not given) | -7 | 22 | 99
COC(=O)C(C)(C)NC(=O)Nc1ccc(Cl)cc1Cl | -32 | -2 | 104
CS(=O)(=O)n1nc(-c2ccco2)nc1SCc1ccccc1 | -2 | 2 | 100
Cc1[nH]c2ccccc2c1C(c1ccccn1)N1CCN(CCO)CC1 (stereo not given) | / | 18 | 103
CCOc1cc(S(=O)(=O)NCc2ccc(OC)cc2)c(OCC)cc1-n1cnnn1 | 23 | 48 | 102
SMILES | Mtb MenB inh | Mtb MbtI inh | Polio RdRp inh
O=C1COc2ccc(C(=O)CSC(=S)N3CCCC3)cc2N1 | -49 | 89 | 81*
COc1ccc(NC(=O)c2c(NC(=O)c3ccncc3)sc3c2CCC(C(C)(C)C)C3)cc1 (stereo not given) | / | / | 102
CC(=O)N1c2ccc(S(=O)(=O)NCC3CCC(C(=O)NC(C)(C)C)CC3)cc2CC1C (stereo not given) | / | / | 114
CCN1C(=O)C(=Cc2ccc(-c3ccccc3F)o2)C(=O)N(CC)C1=S | 15 | 16 | 103
O=C(CN1CCCC1c1cccs1)Nc1cc(C(F)(F)F)ccc1-n1cncn1 (stereo not given) | -35 | -11 | 98
NC(=O)CCS(=O)(=O)c1ccccc1 | -19 | -1 | 105
CC(=O)N1CCN(c2ccc3ccccc3n2)CC1 | -24 | 104 | 101
CN1CCc2nc3ccccc3c(C(=O)OCC(=O)Nc3ccccc3C#N)c2C1 | -21 | 43 | 103
O=C(c1cc2c(s1)CCCCCC2)N1CCC2(CC1)OCCO2 | -8 | 1 | 99
COc1cccc(C2=NS(=O)(=O)N(C)C(C(=O)Nc3cccc(O)c3)=C2)c1 | / | / | -16*
O=C1NC(=O)C(C(c2ccccc2)c2ccccc2)C(=O)N1 | 32* | 1 | 99
CNC(=S)N(C)CC(=O)Nc1c(Cl)cccc1Cl | -24 | 3 | 100
O=C(OCC(=O)N(C1CCCCC1)C1CCS(=O)(=O)C1)C1CC1 (stereo not given) | -13 | -8 | 101
NC(=O)NCCc1nc2ccccc2[nH]1 | -26 | -7 | 106
CCOC(=O)c1c(NC(=O)C(C)Oc2ccc(Cl)c(C)c2)sc2c1CCCC2 (stereo not given) | / | / | 104
O=C(O)CCN1C(=O)/C(=C/c2ccccn2)SC1=S | -155 | 74* | 99
Cc1cc(C)nc(N2CCNCC2)n1 | 12 | 58 | 102
Cc1c[nH]c2cccc(OCC(O)CN3CCN(C(c4ccccc4)c4ccccc4)CC3)c12 (stereo not given) | -25 | / | 96
S=C(c1ccc(Br)cc1)N1CCCC1 | -7 | / | 103
O=C(C1=Cc2sc3c(c2CS1)CCCC3)N1CCC2(CC1)OCCO2 | -15 | 95* | 104
O=C(NCCc1ccc(O)c(O)c1)C(F)(F)F | / | 85* | 101
O=c1c2ccccc2n2c(=S)[nH]nc2n1Cc1ccccc1 | -106 | 38 | 98
O=C(c1ccccc1)c1ccc(C(=O)O)c(C(=O)O)c1 | 46* | -1 | 103
Nc1nc2c(s1)CCc1c-2cnn1-c1ccccc1 | 3 | / | 42*
CCCn1c(=S)[nH]c2ccccc21 | -6 | 86*! | 103
SMILES | Mtb MenB inh | Mtb MbtI inh | Polio RdRp inh
COc1ccc(C(=O)NCc2cn3ccc(C)cc3n2)cc1 | / | / | 107
COCCNC(=S)N1CCC(C(=O)c2ccc(F)cc2)CC1 | 37* | -2 | 103
CC(=O)n1c(/C=C2/N=C(c3cccs3)OC2=O)cc2ccccc21 | -33 | -5 | 102
COC(=O)c1ccc(COC(=O)Cc2n[nH]c(=O)c3ccccc23)o1 | -39 | -1 | 103
CCOC(=O)CCSc1n[nH]c(=S)s1 | -22 | 85* | 103
CC(=O)Nc1ccc(C(=S)NCCCO)cc1 | -7 | 85 | 77*
N#Cc1ccc(-c2cccnc2)n(CC(=O)N2CCOCC2)c1=O | 42* | 27 | 101
CCCCC1C(=O)N(c2ccccc2)N(c2ccc(O)cc2)C1=O (stereo not given) | -10 | 84*! | 101
CN1C(=O)Cc2cc(S(=O)(=O)CCC(=O)Nc3cccc(C(F)(F)F)c3)ccc21 | / | / | 108
CCCCCN=C1NN=C(c2ccccc2)C(C(=O)Nc2cccnc2)S1 (stereo not given) | -27 | 8 | 98
CC(C)CN(CC(C)C)C(=O)C1CCCCC1C(=O)O (stereo not given) | 30* | 7 | 102
N/C(=N/O)c1nn(-c2ccccc2)nc1N1CCCCC1 | / | -9 | /
O=C(O)CCCC(=O)c1ccccc1 | -12 | 4 | 96
COc1cccc(NC(=O)Cc2ccc(NC(=O)N3CCCCc4ccccc43)cc2)c1 | / | / | 104
CC(C)(C)C(=O)CON1C(=O)c2ccccc2C1=O | -3 | -15 | 99
O=c1[nH]cc(NCCO)c(=O)[nH]1 | / | -6 | /
CC1(C)CC(NC(=O)CCc2ccccc2)CC(C)(C)N1 | 39* | 4 | 101
Cc1ccc(C)c(SCC(=O)NC(C)C(c2ccccc2)N2CCOCC2)c1 (stereo not given) | / | 2 | 88*

Screening data: PubChem BioAssay, ICCB-Longwood Screening Facility, Harvard Medical School
